In paper PMC4081100, “A DNA-binding-site landscape and regulatory network analysis for NAC transcription factors in Arabidopsis thaliana”:

The sequences below were run against GST-WRKY1(266-371) (Arabidopsis thaliana, UniProt Q9SI37 266-371) (assay: universal protein binding microarray (PBM); transcription factors of Arabidopsis thaliana; high values mean tight binding). Settings: protein: recombinant; tags: GST; dsDNA, one strand shown.
Procedure, shortened: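 Each value is a normalised enrichment score (E-score) describing binding. The GST-tagged proteins, NAC-domain, full-length or DNA-binding-domain, were induced in cells (zinc-finger proteins with zinc acetate added) and purified on glutathione–Sepharose 4B. They were applied at 200 to 500 nM final, in duplicate, to double-stranded custom all-10-mer Agilent 4 × 180K arrays, and gapped and ungapped 8-mers were scored.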

Chain of GST-WRKY1(266-371) (Q9SI37 266-371): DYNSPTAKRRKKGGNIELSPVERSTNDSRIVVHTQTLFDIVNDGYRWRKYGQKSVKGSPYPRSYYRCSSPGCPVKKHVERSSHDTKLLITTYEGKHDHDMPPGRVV

Row | Sequence | binding signal [E-score]
1 | CATTGACC | 0.491
2 | GCGGTCAA | 0.487
3 | CGGGTCAA | 0.487
4 | AGGGTCAG | 0.403
5 | CGGGTCAG | 0.408
6 | CGGAGTCA | 0.405
7 | ACTCTGAC | 0.437
8 | AGGGGTCA | 0.415
9 | AGTCGGTC | 0.403
10 | GTGGACCA | 0.418
11 | CGATTGAC | 0.443
12 | AGTCAGCG | 0.453
13 | GCCTTGAC | 0.457
14 | ATAGGTCA | 0.409
15 | GGCGGTCA | 0.428
16 | AGTCAACC | 0.486
17 | GACGGTCA | 0.462
18 | GTCAGCAA | 0.403
19 | AGTCAGCA | 0.432
20 | CAGGTCAA | 0.484

Row | Sequence | binding signal [E-score]
21 | GAGTCAGC | 0.418
22 | GACGACCA | 0.43
23 | GACTGACC | 0.42
24 | ACAGGTCA | 0.443
25 | GGAGTCAA | 0.476
26 | GCGGGTCA | 0.421
27 | TGACCGCA | 0.429
28 | CTGACCTA | 0.413
29 | ATGGTCAG | 0.421
30 | GGCTGACC | 0.431
31 | GTCAAGGA | 0.455
32 | TCTGACCA | 0.456
33 | AGAGGTCA | 0.425
34 | ATCGGTCA | 0.451
35 | CGTCTGAC | 0.418
36 | GTCAGACA | 0.41
37 | CCGCTGAC | 0.414
38 | CAGGTCAG | 0.418
39 | AGTGGTCA | 0.436
